In all, about 5,500 compounds went through this assay and about 2,000 (36%) were called active. Roughly 18% stayed inconclusive and do not appear here. No stated cut-off is given here; in the data, active means normalized growth mostly below about 0.91 (no sharp cut-off); inconclusive means no clear call, values can overlap the other calls; inactive means mostly above about 0.92. This is one part of the list.
Assay: chemical genetic growth profiling, strain panel (AID 1159580);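 further: tested at 20 µM; growth read once vehicle control cultures reached saturation at 30 °C; 1 = growth at the plate median or of vehicle wells; lower values mean less growth of the strain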
Settings: growth OD

Measured: normalized growth

CCCCOC(=O)c1ccccc1C(=O)OCc1ccccc1
inactive: S. cerevisiae deletion strains, locus YAL013W, strain DEP1, active compounds read low 0.988 | S. cerevisiae deletion strains, locus YBR021W, strain FUR4, active compounds read low 0.965 | S. cerevisiae deletion strains, locus YBR229C, strain ROT2, active compounds read low 0.987 | S. cerevisiae deletion strains, locus YCL029C, strain bik1, active compounds read low 0.957 | S. cerevisiae deletion strains, locus YDL035C, strain GPR1, active compounds read low 0.956 | S. cerevisiae deletion strains, locus YDL074C, strain BRE1, active compounds read low 0.971 | S. cerevisiae deletion strains, locus YDL101C, strain DUN1, active compounds read low 0.99 | S. cerevisiae deletion strains, locus YDL134C, strain PPH21, active compounds read low 0.986 | S. cerevisiae deletion strains, locus YDL185W, strain tfp1, active compounds read low 0.961 | S. cerevisiae deletion strains, locus YDL192W, strain arf1, active compounds read low 0.972 | S. cerevisiae deletion strains, locus YDR101C, strain arx1, active compounds read low 0.971 | S. cerevisiae deletion strains, locus YDR150W, strain NUM1, active compounds read low 0.947 | S. cerevisiae deletion strains, locus YDR162C, strain NBP2, active compounds read low 0.975 | S. cerevisiae deletion strains, locus YDR318W, strain mcm21, active compounds read low 0.967 | S. cerevisiae deletion strains, locus YDR388W, active compounds read low 0.95 | S. cerevisiae deletion strains, locus YDR502C, strain sam2, active compounds read low 0.966 | S. cerevisiae deletion strains, locus YEL061C, strain CIN8, active compounds read low 0.989 | S. cerevisiae deletion strains, locus YER110C, active compounds read low 0.968 | S. cerevisiae deletion strains, locus YER155C, strain BEM2, active compounds read low 0.968 | S. cerevisiae deletion strains, locus YER167W, strain BCK2, active compounds read low 0.983 | S. cerevisiae deletion strains, locus YGL078C, strain dbp3, active compounds read low 0.968 | S. cerevisiae deletion strains, locus YGL086W, strain mad1, active compounds read low 0.975 | S. cerevisiae deletion strains, locus YGL248W, strain PDE1, active compounds read low 0.993 | S. cerevisiae deletion strains, locus YGR078C, strain PAC10, active compounds read low 0.97 | S. cerevisiae deletion strains, locus YGR135W, strain pre9, active compounds read low 0.972 | S. cerevisiae deletion strains, locus YGR229C, strain SMI1, active compounds read low 0.895 | S. cerevisiae deletion strains, locus YGR252W, strain gcn5, active compounds read low 0.994 | S. cerevisiae deletion strains, locus YHR030C, strain SLT2, active compounds read low 0.981 | S. cerevisiae deletion strains, locus YHR079C, strain IRE1 (second series), active compounds read low 0.966 | S. cerevisiae deletion strains, locus YHR094C, strain hxt1, active compounds read low 0.965 | S. cerevisiae deletion strains, locus YHR129C, strain ARP1, active compounds read low 0.983 | S. cerevisiae deletion strains, locus YHR200W, strain rpn10, active compounds read low 0.978 | S. cerevisiae deletion strains, locus YIL066C, strain RNR3, active compounds read low 0.929 | S. cerevisiae deletion strains, locus YIL073C, strain SPO22, active compounds read low 0.821 | S. cerevisiae deletion strains, locus YIL125W, strain kgd1, active compounds read low 0.978 | S. cerevisiae deletion strains, locus YIR030C, strain dcg1, active compounds read low 0.965 | S. cerevisiae deletion strains, locus YJL095W, strain BCK1, active compounds read low 0.994 | S. cerevisiae deletion strains, locus YJL134W, strain LCB3, active compounds read low 0.968 | S. cerevisiae deletion strains, locus YJL168C, strain set2, active compounds read low 0.974 | S. cerevisiae deletion strains, locus YJL187C, strain SWE1 (second series), active compounds read low 0.971 | S. cerevisiae deletion strains, locus YJR043C, strain POL32, active compounds read low 0.989 | S. cerevisiae deletion strains, locus YJR075W, strain HOC1, active compounds read low 0.98 | S. cerevisiae deletion strains, locus YKL009W, strain mrt4, active compounds read low 0.94 | S. cerevisiae deletion strains, locus YKL068W, active compounds read low 0.964 | S. cerevisiae deletion strains, locus YKL085W, strain MDH1 (second series), active compounds read low 0.973 | S. cerevisiae deletion strains, locus YKL085W, strain MDH1, active compounds read low 0.973 | S. cerevisiae deletion strains, locus YKL190W, strain CNB1, active compounds read low 0.979 | S. cerevisiae deletion strains, locus YKR001C, strain vps1, active compounds read low 0.959 | S. cerevisiae deletion strains, locus YLR039C, strain RIC1, active compounds read low 0.934 | S. cerevisiae deletion strains, locus YLR058C, strain SHM2, active compounds read low 0.974 | S. cerevisiae deletion strains, locus YLR102C, strain apc9, active compounds read low 0.971 | S. cerevisiae deletion strains, locus YLR262C, strain YPT6, active compounds read low 0.858 | S. cerevisiae deletion strains, locus YLR268W, strain sec22, active compounds read low 0.968 | S. cerevisiae deletion strains, locus YLR330W, strain CHS5, active compounds read low 0.987 | S. cerevisiae deletion strains, locus YLR342W, strain FKS1 (second series), active compounds read low 0.952 | S. cerevisiae deletion strains, locus YLR371W, strain rom2, active compounds read low 0.97 | S. cerevisiae deletion strains, locus YLR418C, strain cdc73, active compounds read low 0.976 | S. cerevisiae deletion strains, locus YML016C, strain PPZ1, active compounds read low 0.996 | S. cerevisiae deletion strains, locus YML032C, strain rad52, active compounds read low 0.964 | S. cerevisiae deletion strains, locus YML124C, strain tub3, active compounds read low 0.956 | S. cerevisiae deletion strains, locus YMR078C, strain ctf18, active compounds read low 0.957 | S. cerevisiae deletion strains, locus YMR223W, strain ubp8, active compounds read low 0.957 | S. cerevisiae deletion strains, locus YMR263W, strain SAP30, active compounds read low 0.973 | S. cerevisiae deletion strains, locus YMR307W, strain GAS1, active compounds read low 0.718 | S. cerevisiae deletion strains, locus YNL067W, strain RPL9B, active compounds read low 0.979 | S. cerevisiae deletion strains, locus YNL128W, strain TEP1, active compounds read low 0.985 | S. cerevisiae deletion strains, locus YNL153C, strain GIM3, active compounds read low 0.981 | S. cerevisiae deletion strains, locus YNL233W, strain BNI4, active compounds read low 0.998 | S. cerevisiae deletion strains, locus YNL250W, strain rad50, active compounds read low 0.968 | S. cerevisiae deletion strains, locus YNL271C, strain bni1, active compounds read low 0.973 | S. cerevisiae deletion strains, locus YNL298W, strain CLA4, active compounds read low 0.949 | S. cerevisiae deletion strains, locus YNL307C, strain MCK1, active compounds read low 0.915 | S. cerevisiae deletion strains, locus YNL322C, strain KRE1, active compounds read low 0.981 | S. cerevisiae deletion strains, locus YNR052C, strain pop2, active compounds read low 0.964 | S. cerevisiae deletion strains, locus YOL006C, strain TOP1, active compounds read low 0.838 | S. cerevisiae deletion strains, locus YOL012C, strain htz1 0.742 | S. cerevisiae deletion strains, locus YOL147C, strain pex11, active compounds read low 0.964 | S. cerevisiae deletion strains, locus YOR061W, strain CKA2, active compounds read low 0.984 | S. cerevisiae deletion strains, locus YOR069W, strain VPS5, active compounds read low 0.982 | S. cerevisiae deletion strains, locus YOR136W, strain idh2, active compounds read low 0.972 | S. cerevisiae deletion strains, locus YOR144C, strain elg1, active compounds read low 0.962 | S. cerevisiae deletion strains, locus YOR184W, strain ser1, active compounds read low 0.931 | S. cerevisiae deletion strains, locus YOR316C, strain cot1, active compounds read low 0.972 | S. cerevisiae deletion strains, locus YPL055C, strain LGE1, active compounds read low 0.957 | S. cerevisiae deletion strains, locus YPL241C, strain CIN2, active compounds read low 0.979 | S. cerevisiae deletion strains, locus YPR119W, strain clb2, active compounds read low 0.955 | S. cerevisiae deletion strains, locus YPR141C, strain kar3, active compounds read low 0.959 | S. cerevisiae deletion strains, locus YPR163C, strain tif3, active compounds read low 0.963 | S. cerevisiae deletion strains, locus YPR167C, strain met16, active compounds read low 0.98 | S. cerevisiae deletion strains, strain wtn01, active compounds read low 0.96 | S. cerevisiae strains, strain wild type, active compounds read low 0.981

From PubChem BioAssay AID1159580 (chemical genetic matrix, 2015)
